High-throughput results deposited in PubChem BioAssay by University of Kansas High Throughput Screening Laboratory.
Pf apPOL inh: Pf-apPOL DNA polymerase inhibition; Recombinant Pf-apPOL, molecular beacon fluorescence, 1.5 h; inhibition, % at 10 µM; actives 0.25% (n = 210,000)
mHTT-CaM PPI inh: inhibitors of human mutant huntingtin-calmodulin interaction; AlphaScreen His-mHTT/GST-CaM binding, luminescence; P42858; inhibition, % at 15 µM; actives 3.6% (n = 190,000);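 also: 0% = both proteins with DMSO and 100% = one protein alone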
The depositor's hits bear a star; . = no result given. Most compounds without a hit are left out; they make up all but 3.6% or so of the library. Rule as the data show it: active = inhibition above about 50%; inactive = the rest.

SMILES	Pf apPOL inh	mHTT-CaM PPI inh
N#C/C(=C\c1cn(Cc2ccccc2Cl)c2ccccc12)c1nn(CCO)c(N)c1C#N	-1	39
CCc1ccc(C2C(C#N)=C(N)N(c3ccc(F)cc3)C3=C2C(=O)CCC3)s1 (stereo not drawn)	-1	27
Oc1cccc(Nc2nc(-c3ccccn3)cs2)c1	-4	99*
COc1ccccc1C1=NOC(C(=O)Nc2ccccc2C(F)(F)F)C1 (stereo not drawn)	1	-18
CSc1ccc(C=Nc2ccccn2)cc1	.	0
Cc1ccccc1-n1nc2c(c1NC(=O)c1ccccc1[N+](=O)[O-])CSC2	-6	32
CC(C)NC(=O)c1cc2cn(C3CCCC3)cc2s1	-4	17
COCCn1c(C2CCN(C(=O)C(C)C)C2)nc2cccnc21 (stereo not drawn)	-2	-1
O=C(Nc1ccc2c(c1)OCO2)C1CN(S(=O)(=O)C2CC2)CC12CCCCC2 (stereo not drawn)	1	73*
Cc1cccc(C)c1NC(=O)CN(C)S(=O)(=O)c1ccc2[nH]c3c(c2c1)CCCC3	-3	26
CCOC(=O)c1c(-c2ccccc2)oc2ccc(OC(=O)C(C)C)cc12	-3	-29
O=C(Nc1ccc(S(=O)(=O)N2CCOCC2)cc1)c1ccccc1I	-14	7
O=C1OC(c2ccccc2Cl)=N/C1=C\c1ccccc1	3	51*
COc1ccc(/C=C2/C(=O)N(c3ccccc3)N=C2C)cc1Br	2	20
Cc1ccc(OCC(=O)N2CC3CC2CC3NS(=O)(=O)c2ccccc2)cc1 (stereo not drawn)	-1	4
CCN(CC)C(=O)CC(c1ccc(OC)cc1)c1c(OC)cc(OC)c2ccc(=O)oc12 (stereo not drawn)	-1	32
COc1cc(C2Nc3c(Cl)cccc3C3C=CCC32)cc(OC)c1OC (stereo not drawn)	-4	70*
COc1cccc(C(=O)N2CCN=C2SCc2cccc(F)c2)c1OC	59*	-20
COc1ccc(C2C(C(=O)N(C)c3ccc(Cl)cc3)CC(=O)N2c2ccc(OC)cc2)cc1 (stereo not drawn)	-2	87*
c1csc(C2Nc3cccc4cccc(c34)N2)c1	.	50*
COc1ccc(NC(=O)C(N)Cc2c[nH]c3ccccc23)cc1 (stereo not drawn)	-18	46
CCOc1ccc(C(=O)N2CCc3c(nc(-c4ccc(OC)cc4)[nH]c3=O)C2)cc1	-6	-6
CC(=O)Nc1nc(-c2ccccc2)c(-c2ccccc2)o1	-6	24
COc1cccc(Oc2coc3cc(OC(=O)C=Cc4ccccc4)ccc3c2=O)c1	-6	62*
Cc1sc2nc(C)n(Cc3ccc(C(F)(F)F)cc3)c(=O)c2c1C	-3	88*
SMILES	Pf apPOL inh	mHTT-CaM PPI inh
COc1ccc(NC(=O)c2c(NC(=O)c3ccccc3Cl)sc3c2CCCC3)c(OC)c1	-9	4
Cn1cc(CN2CCC(C(=O)NCCCN3CCCC3)CC2)c2cc(Cl)ccc21	-1	55*
Cc1cc2n(n1)CCCN2C(=O)CCC(=O)NCc1ccccc1Cl	1	-5
Cc1ccsc1C(=O)N1CCCn2nc(-c3ccncc3)cc2C1	-3	-4
CC(C)c1ccc(CN2CCCN(C)CC2)cc1	-11	-3
COc1ccc(-c2cc(-c3c(O)c(OC)c4occc4c3OC)[nH]n2)cc1OC	-2	86*
Cc1[nH]nc(-c2ccc(O)c(O)c2O)c1-c1ccccc1	0	91*
CCNC(=O)C1CC(=O)N(CCc2c[nH]c3ccc(Cl)cc23)C1 (stereo not drawn)	-2	5
COc1cc(Cl)c(NC(=O)C2CCCN(c3nccc4sccc34)C2)c(OC)c1 (stereo not drawn)	3	60*
O=C1C(Nc2ccc(O)cc2)=CC(=NS(=O)(=O)c2ccc(Cl)cc2)c2ccccc21	0	98*
C1CCN(C2CCN(C3CC4CCC3C4)CC2)CC1 (stereo not drawn)	-4	-7
O=C(CC(=O)c1ccc([N+](=O)[O-])cc1)Nc1ccc2c(c1)OCO2	-4	51*
O=C(NCCc1ccc(Cl)cc1)C1CCCN(C(=O)c2ccccc2F)C1 (stereo not drawn)	-17	34
COc1ccc2nc(N3CCCC(C(=O)NCc4ccccc4)C3)sc2c1 (stereo not drawn)	0	9
COc1cccc(-c2nc(C3CCN(C(=O)c4cc(F)ccc4F)CC3)no2)c1	6	-7
NC(=NS(=O)(=O)c1ccc([N+](=O)[O-])cc1)Nc1nc2ccccc2o1	-7	2
Cc1ccc(-c2nc3s/c(=C\c4sccc4C)c(=O)n3n2)cc1	-4	-6
Nc1cc(N)nc(SCC(=O)NCc2ccccc2)n1	-3	4
CCNc1cc(N2CCCC(CCC(=O)Nc3ccc(OC)cc3OC)C2)ncn1 (stereo not drawn)	-6	17
O=C(c1ccccc1NC(=O)C(Cl)(Cl)Cl)N1CCSCC1	-1	.
O=C1CCCC2=C1C(c1ccc(Br)cc1)C1C(=O)c3ccccc3C1=N2 (stereo not drawn)	-1	69*
C=C(C)C1CC=C(CNc2ccc(OC)c(OC)c2)CC1 (stereo not drawn)	-6	86*
Cc1cc2[nH]c(C(=O)Nc3cccc(C)c3C)c(CN3CCOCC3)c2s1	-9	53*
CNC(=O)CCN1C(=O)CSC1c1ccccc1Cl (stereo not drawn)	-6	8
Nc1[nH]c(=O)[nH]c(=O)c1N	21	.
SMILES	Pf apPOL inh	mHTT-CaM PPI inh
COc1ccccc1N1CCN(C(=O)c2cccc(C#Cc3ccccc3)c2)CC1	4	20
O=C(CCc1ccccc1)N1N=C(c2ccc(Cl)cc2)CC1(O)C(F)(F)F (stereo not drawn)	-13	-8
Cc1nnc(NS(=O)(=O)Cc2ccccc2)s1	56*	1
CN1CCN(Cc2cncc(-c3cc4ccccc4s3)c2)CC1	-1	55*
CC(C)CNC(=O)C1COC2(CCC(C)CC2)N1C(=O)c1ccc(F)cc1 (stereo not drawn)	-1	-8
CCn1ccc2oc(C)c(C(=O)N3CCN(c4ccc(Cl)cc4)CC3)c2c1=O	-5	37
O=C(Nc1ccc2c(c1)C1C=CCC1C(C(=O)O)N2)c1ccc(Cl)cc1Cl (stereo not drawn)	2	94*
CC1=C(C#N)c2nc(N)c(C#N)c(C)c2/C1=C/c1ccc(O)cc1	-4	64*
CC(C)C(=O)N1CCc2nc(-c3ccccc3)ncc2C1	1	-8
Oc1ccc(N=Nc2ccccc2)c(O)c1	36	.
O=C1c2ccccc2C(=O)C1c1nc2oc3ccccc3c2s1	0	0
Cc1nc(N)sc1-c1csc(Nc2cccc(O)c2)n1	1	51*
COc1ccc(C2c3sc(=O)[nH]c3SC3C4CCC(C4)C23)cc1 (stereo not drawn)	-4	38
COc1ccc(C2=NN(C(=O)CN3CCN(C)CC3)C(c3cccc(F)c3)C2)cc1 (stereo not drawn)	-1	54*
O=C1C(=Cc2cc(Br)c(Br)cc2O)C(=O)c2ccccc21	-3	13
Cc1ccc(S(=O)(=O)Nc2ccccn2)cc1	-8	-8
CCCCN(C)C(=O)C1c2cc(OC)c(OC)cc2C(=O)N(C)C1c1cccnc1 (stereo not drawn)	4	-2
O=C1C(=O)N(CCCCN2C(=O)C(=O)c3ccccc32)c2ccccc21	2	7
CC(C)=C1SC(=O)N(CC(=O)Nc2ccc(S(N)(=O)=O)cc2)C1=O	-2	-8
CC1CC(C)CN(C(=O)c2ccc(Cl)cc2[N+](=O)[O-])C1 (stereo not drawn)	2	0
O=C1C=CC(=O)C(c2cccc(C(F)(F)F)c2)=C1	-2	74*
